Screening data (PubChem BioAssay)
This is a sample that favours compounds with a hit; in the whole collection about 1.6% have one here.
MLLE-PAM2 inh: inhibitors of microRNA-mediated deadenylation, human PABP1 MLLE binding. 360,000 tested, 0.36% active. GST-MLLE / FITC-PAM2 fluorescence polarization. AID 588489. inhibition, % at 20 µM. P11940; in the data active = inhibition above about 35%, passing the limit was not always enough;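 also: plate controls were DMSO wells with GST-MLLE for no effect and wells lacking GST-MLLE protein for full effect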
PABP polyA inh: blocks human PABP binding to poly(A) RNA; 290,000 tested, 1% active; inhibition, % at 35 µM; AID 2014; P11940; fluorescence polarization;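 also: calls also rest on retests at 20 µM and on dose response follow-up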
eIF4E-4G inh: eIF4E/eIF4G interaction inhibition in translation initiation | inhibition, % at 21.7 µM | TR-FRET eIF4E-eIF4GI(517-606) binding, 2 h | 220,000 tested, 0.37% active | P63073+Q04637;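 active = inhibition above about 30%, limit read from the data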;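 also: 0% = full FRET control wells and 100% = background wells lacking eIF4GI fragment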
eIF4H inh: inhibitors of RNA binding by human eIF4H; Q15056; eIF4H fluorescence polarization binding assay; inhibition, % at 35 µM; 290,000 tested, 0.94% active; AID 2012;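 also: calls also rest on retests at 20 µM and on dose response follow-up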
PERK inhibitor: human PERK inhibition, primary cell-based screen | CHO PERK-DD fusion, SEAP luminescence translation reporter | inhibition, % at 5.6 µM | 220,000 tested, 0.17% active | AID 1416;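 active = inhibition above the mean inhibition of all tested compounds plus 3 SD, set separately per screening campaign, cut at about 2.9% in these data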;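 also: PERK kinase domain activated by AP20187 dimerizer at 100 nM; 0% = DMSO with dimerizer and 100% = rapamycin at 8.4 µM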
An asterisk follows results filed as active. Unless noted, no rule for the calls is given here.

CC1S/C(=C(\C#N)C(=O)NCc2ccco2)N(c2ccc(F)cc2)C1=O (stereo not drawn) was read as MLLE-PAM2 inh -2, PABP polyA inh 108*, eIF4E-4G inh 4, eIF4H inh 110* and PERK inhibitor 0.
Screening O=C(COC(=O)c1n[nH]c(=O)c2ccccc12)Nc1ccccc1 returned MLLE-PAM2 inh -4.
For CC(=O)NNC(=O)c1sc(=S)n2c1[nH]c(=O)c1sccc12 the results were MLLE-PAM2 inh 34, PABP polyA inh 18*, eIF4E-4G inh 3, eIF4H inh 54* and PERK inhibitor 2.
For O=c1[nH]c2ccc(NC(=S)Nc3ccccc3Cl)cc2[nH]1 the results were MLLE-PAM2 inh 38*, PABP polyA inh 10, eIF4E-4G inh -17, eIF4H inh -4 and PERK inhibitor 1.
`CC(CC(=O)N1CCN(c2ccccc2)CC1)S(=O)(=O)c1ccc2c(c1)NC(=O)CO2` (stereo not drawn) gave MLLE-PAM2 inh -2, PABP polyA inh 17 and eIF4H inh 1.
For CCCCN(C(=O)c1cccc(S(=O)(=O)N(CC)c2ccccc2)c1)c1c(N)n(CCCC)c(=O)[nH]c1=O the results were MLLE-PAM2 inh -45.
CN(C)CCCN1C(=O)c2cccc3cccc(c23)C1=O was read as MLLE-PAM2 inh 6, PABP polyA inh 0 and eIF4H inh 9.
`Cc1cc(-c2nnc(CCC(=O)NCc3cc(F)cc(C(F)(F)F)c3)o2)no1` gave MLLE-PAM2 inh 1, PABP polyA inh -11 and eIF4H inh -1.
For CCOC(=O)c1sc2nc3c(SCC(=O)O)cc(C(=O)c4cc(F)ccc4O)cn3c(=O)c2c1C the results were MLLE-PAM2 inh -19, PABP polyA inh 4, eIF4E-4G inh 22, eIF4H inh 12 and PERK inhibitor 1.
Screening CCN(CC(=O)NC(C)(C)C)C(=O)c1cccc(S(=O)(=O)N2CC3(C)CC2CC(C)(C)C3)c1 (stereo not drawn) returned MLLE-PAM2 inh -12.
Screening CC(CNC(=O)c1ccccc1Cl)NC(=O)c1ccccc1Cl (stereo not drawn) returned MLLE-PAM2 inh -10.
`CC(OC(=O)Cn1cnc2c1c(=O)n(C)c(=O)n2C)C(=O)NC1(C#N)CCCCC1` (stereo not drawn) gave MLLE-PAM2 inh 3.
`Cn1c(=O)c(NCCc2ccccc2)c2c3c(cccc31)C(=O)c1ccccc1-2` gave MLLE-PAM2 inh inactive, PABP polyA inh 120*, eIF4E-4G inh -3, eIF4H inh 128* and PERK inhibitor -1.
For CNC(=O)c1ccc(CN(C)C(=O)c2cccc(S(=O)(=O)N3CCc4ccccc4C3)c2)cc1 the results were MLLE-PAM2 inh -5.
`CCCc1cc(=O)[nH]c(SCC(=O)Nc2cc(S(=O)(=O)N3CCCCC3)ccc2Cl)n1` gave MLLE-PAM2 inh -4.
`O=[N+]([O-])c1ccc(NN=Cc2ccc3c(c2)OCO3)nc1` gave MLLE-PAM2 inh -12.
`COc1ccc(C(CC(=O)N2CCCC2)c2c(OC)cc(OC)c3c(-c4ccccc4)cc(=O)oc23)cc1` (stereo not drawn) gave MLLE-PAM2 inh -1, PABP polyA inh 28, eIF4E-4G inh 34* and eIF4H inh 87*.
CCCN(CCC)C(=S)NC(=O)c1ccc(-c2ccccc2)cc1 was read as MLLE-PAM2 inh 39*, PABP polyA inh 6, eIF4E-4G inh 0, eIF4H inh 18 and PERK inhibitor -1.
Screening Cc1cc(-c2sccc2C)nc(-n2cccc2)n1 returned MLLE-PAM2 inh 3, PABP polyA inh 44*, eIF4E-4G inh 3, eIF4H inh inconclusive and PERK inhibitor 0.
For O=C(N[C@@H](Cc1ccccc1)C(=O)OCc1ccccc1)c1ccco1 the results were MLLE-PAM2 inh -7.
`COc1ccc(C(=O)Nc2ccc(C(=O)Nc3cccnc3)cc2)cc1` gave MLLE-PAM2 inh -11, PABP polyA inh -17 and eIF4H inh -13.
Screening COc1ccc(CNC(=O)C2CCN(c3nnc(N4CCCC4=O)s3)CC2)cc1 returned MLLE-PAM2 inh 3, PABP polyA inh 52* and eIF4H inh 90*.
Cc1ccccc1NC(=O)c1c(C)[nH]c(=S)c(C#N)c1-c1ccc(Cl)cc1 was read as MLLE-PAM2 inh 5, PABP polyA inh 8, eIF4E-4G inh -2, eIF4H inh 2 and PERK inhibitor 0.
For CCN1C(=O)CC(C(=O)NCCc2ccc(S(N)(=O)=O)cc2)SC1=Nc1ccc(OC)cc1 (stereo not drawn) the results were MLLE-PAM2 inh 1, PABP polyA inh 83*, eIF4E-4G inh 1, eIF4H inh active and PERK inhibitor 2.
